Laboratory results published in the supplement of paper PMC12350171.
Where a name gives a salt, the structure may show the parent alone.

Tests used:
Conditions in all cases: 20 µM
[1] = test system: Haemophilus parainfluenzae; experiment: growth AUC normalised to DMSO control (fraction of control); higher = less growth inhibition, active = hit call of the paper
Method in brief: (§1)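 For the AUC endpoint, growth curves were integrated by the trapezoidal rule up to the exponential-to-stationary transition and normalised to DMSO controls on the same plate. The curves came from OD578 readings taken hourly for 24 h, in three biological replicates. Pathogens had been passaged anaerobically twice and inoculated at an OD578 of 0.01 into pre-reduced mGAM plates carrying 20 μM compound and 1% DMSO, sealed with breathable membranes. Medium for Haemophilus parainfluenzae also contained hemin and NAD.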

[2] = test system: Salmonella enterica typhimurium; experiment: as above
Method in brief: as §1

[3] = test system: Shigella flexneri; experiment: as above
Method in brief: as §1

[4] = test system: Vibrio cholerae; experiment: as above
Method in brief: as §1

[5] = test system: Yersinia pseudotuberculosis; experiment: as above
Method in brief: as §1

[6] = test system: P. vulgatus RND KO; experiment: growth AUC normalised to DMSO control (median) (fraction of control); higher = less growth inhibition, active = hit call of the paper
Method in brief: (§2)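 Strains were passaged twice overnight without oxygen, then grown in mGAM in 96-well plates with each approved-drug library compound at 20 μM and 1% DMSO, starting at OD578 0.01. OD578 was read hourly for 24 h inside an anaerobic incubator. Curves were truncated at entry into stationary phase, and the trapezoidal-rule area under the curve was normalised to same-plate vehicle wells. The value is the median across three biological replicates.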

[7] = test system: P. vulgatus WT; experiment: as above
Method in brief: as §2

[8] = test system: S. enterica typhimurium WT; experiment: as above
Method in brief: as §2

[9] = test system: S. enterica typhimurium tolC KO; experiment: as above
Method in brief: as §2

Measured: growth AUC normalised to DMSO control
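For growth AUC normalised to DMSO control (median) in this document: active when median AUC fell below 0.1.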

C[N+]1(C)CCCC(OC(=O)C(O)(c2ccccc2)c2ccccc2)C1 (stereo not drawn) [Mepenzolate bromide]
inactive: [1] 0.915 | [2] 1.01 | [3] 0.986 | [4] 0.947 | [5] 1 | [6] 1.02 | [7] 1.05 | [8] 1.01 | [9] 0.996

CN[C@@H]1[C@@H](O)[C@@H](O[C@@H]2[C@@H](O)[C@H](O[C@H]3O[C@H](CN)CC[C@H]3N)[C@@H](N)C[C@H]2N)OC[C@]1(C)O.CN[C@@H]1[C@@H](O)[C@@H](O[C@@H]2[C@@H](O)[C@H](O[C@H]3O[C@H]([C@@H](C)N)CC[C@H]3N)[C@@H](N)C[C@H]2N)OC[C@]1(C)O.CN[C@@H]1[C@@H](O)[C@@H](O[C@@H]2[C@@H](O)[C@H](O[C@H]3O[C@H]([C@@H](C)NC)CC[C@H]3N)[C@@H](N)C[C@H]2N)OC[C@]1(C)O [Gentamicine sulfate]
inactive: [1] 0.864 | [2] 1 | [3] 1.02 | [4] 1.04 | [5] 1.02 | [6] 1.05 | [7] 1.02 | [8] 1 | [9] 1

CO[C@]12C[C@@H](COC(=O)c3cncc(Br)c3)CN(C)[C@@H]1Cc1cn(C)c3cccc2c13 [Nicergoline]
inactive: [1] 1.03 | [2] 1.01 | [3] 1 | [4] 0.996 | [5] 1 | [6] 0.933 | [7] 0.948 | [8] 1 | [9] 0.942

CC[C@@H](CO)NC(=O)[C@@H]1C=C2c3cccc4[nH]cc(c34)C[C@H]2N(C)C1 [Methylergometrine maleate]
inactive: [1] 0.997 | [2] 0.985 | [3] 0.966 | [4] 1.01 | [5] 0.998 | [6] 0.975 | [7] 0.952 | [8] 0.993 | [9] 1

CC(C)CC(N(C)C)C1(c2ccc(Cl)cc2)CCC1 (stereo not drawn) [Sibutramine hydrochloride]
inactive: [1] 0.969 | [2] 1 | [3] 0.971 | [4] 0.967 | [5] 1 | [6] 1.02 | [7] 1.02 | [8] 1 | [9] 0.999

CN(C)C(=O)Oc1cccc([N+](C)(C)C)c1 [Neostigmine bromide]
inactive: [1] 1 | [2] 1 | [3] 0.994 | [4] 1.01 | [5] 0.916 | [6] 1 | [7] 0.997 | [8] 1 | [9] 1.01

S=C(NC1CCCCC1)N1CCC(c2cnc[nH]2)CC1 [Thioperamide maleate]
inactive: [1] 0.976 | [2] 0.98 | [3] 0.957 | [4] 0.97 | [5] 0.991 | [6] 1 | [7] 1.01 | [8] 0.997 | [9] 0.996

CC(C)c1cccc(C(C)C)c1O [Propofol]
inactive: [1] 0.988 | [2] 1.01 | [3] 1.01 | [4] 1.01 | [5] 0.985 | [6] 1.05 | [7] 1.05 | [8] 1.01 | [9] 0.993

CCCC[N+]1(C)[C@@H]2C[C@@H](OC(=O)[C@H](CO)c3ccccc3)C[C@H]1[C@@H]1O[C@@H]12 (stereo partly drawn) [N-Butylscopolammonium bromide]
inactive: [1] 1 | [2] 1 | [3] 0.993 | [4] 1.01 | [5] 1.02 | [6] 1 | [7] 1 | [8] 1 | [9] 0.995

CCCC(C)(COC(N)=O)COC(=O)NC(C)C (stereo not drawn) [Carisoprodol]
inactive: [1] 0.843 | [2] 1 | [3] 0.977 | [4] 0.948 | [5] 1 | [6] 1 | [7] 1.02 | [8] 1 | [9] 0.979

CC(NC(C)(C)C)C(=O)c1cccc(Cl)c1 (stereo not drawn) [Bupropion hydrochloride]
inactive: [1] 1.01 | [2] 1 | [3] 1.05 | [4] 1.05 | [5] 1.01 | [6] 1.03 | [7] 1.03 | [8] 0.996 | [9] 1

C[N+]1(C)[C@@H]2CC[C@H]1C[C@@H](OC(=O)C(CO)c1ccccc1)C2 (stereo partly drawn) [Methylatropine nitrate]
inactive: [1] 1.05 | [2] 1.01 | [3] 1.03 | [4] 1.02 | [5] 1 | [6] 1.02 | [7] 1.04 | [8] 0.999 | [9] 1.02
